From PubChem BioAssay (NCATS) come the findings set out here.

SMILES strings stand for the structures. Inconclusive results are not listed. Entries that show only a call come without a potency. Active and inactive are the calls of the source. Calls follow the shape of the dose curve; as a rule, active = well fitted cell-killing curve with a large enough effect; inconclusive = small, poorly fitted or top-dose-only effect, or effect the other way; inactive = flat fitted curve, though single readings scatter. Where a SMILES comes first, the peptide text is derived from it. The star is where a group is joined. βNA = c1ccc2cc(N*)ccc2c1; Cbz = O=C(OCc1ccccc1)*

The subject of this experiment is Es-2. Nature of the experiment: Primary qHTS to identify gynecologic anti-cancer compounds using libraries of approved drugs and bioactive compounds (AID 1345084). Also: nearly all actives have a fitted effect of over 55% in size. As to conditions: Gynecologic cancer cell panel viability, ATPlite luminescence, 48 h; series mostly up to 57.5 µM. The essentials: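 Cells, 1,000 per well, plated 16 h, then exposed 48 h at 37 C to compounds. Viability by ATPlite luminescence after 15 min at room temperature.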
A general note: In qHTS, concentration-response curves come from the screen itself.
Consider `O=C(O)Cc1cn([C@@H]2O[C@H](CO)[C@@H](O)[C@H](O)[C@H]2O[C@@H]2O[C@H](CO)[C@@H](O)[C@H](O)[C@H]2O)c2ccccc12`, for which the Potency result was “inactive”. As to `C=C1CC[C@@]2(OC1)O[C@H]1CC3[C@@H]4CC=C5C[C@@H](O)C[C@@H](O[C@@H]6OC[C@H](O)[C@H](O)[C@H]6O[C@@H]6O[C@@H](C)[C@H](O)[C@@H](O)[C@H]6O)[C@]5(C)C4CC[C@]3(C)[C@H]1[C@@H]2C` (some centres undefined), the Potency entry is “inactive”. For the compound `CC(C)CC(NC(=O)OCc1ccccc1)C(=O)NC(CC(C)C)C(=O)NC(CCC(=O)O)C(=O)Nc1ccc2ccccc2c1` (stereo not drawn) (Cbz-Leu-Leu-Glu-βNA; configuration not given here), the Potency entry is “inactive”.

With `OC[C@@]1(O)CO[C@H](OC[C@H]2O[C@@H](OC(CCCCc3ccc(O)cc3)CCc3ccc(O)cc3)[C@H](O)[C@@H](O)[C@@H]2O)[C@@H]1O` (some centres undefined), the Potency result was “inactive”.

Take `Nc1ccc(-n2nc(C(F)(F)F)cc2C(F)(F)F)cc1`: the Potency result was “inactive”. Regarding `C/C(=C\C(=O)C[C@@]12C(=O)O[C@]3(C)CC[C@H]1C[C@H]23)C(N)=O`, the Potency entry is “inactive”. The same measure, in the same setting: in the case of `Nc1ncnc2c1C(=O)N(c1ccc(C3CCC(CC(=O)O)CC3)cc1)CCO2` (centres undefined) it was “inactive”; in that of `COC1OC(=O)C2=C1C1(C)CCCC(C)(C)C1CC2O` (centres undefined), “inactive”. With `C=C(CC/C=C(\C)C(=O)O)C1(O)CC=C(C)CC1` (centres undefined), the Potency entry was “inactive”.

Consider `CC(C)Oc1ccc(-c2nc(-c3cccc4c3CCC4NCCC(=O)O)no2)cc1C#N` (centres undefined), for which the Potency result was “inactive”. Regarding `C=C1CC[C@@]2(OC1)O[C@H]1CC3[C@@H]4CC=C5C[C@H](O[C@H]6OC[C@@H](O)C(O)[C@@H]6O[C@@H]6O[C@@H](C)[C@H](O)[C@@H](O[C@@H]7O[C@H](CO)[C@@H](O)[C@H](O)[C@H]7O)[C@H]6O)C[C@@H](O)[C@]5(C)C4CC[C@]3(C)[C@H]1[C@@H]2C` (some centres undefined), the activity change, negative = cytotoxicity was -3.81% [at 11.6 µM] (inactive).

For `CC(C)c1cc2c(c(O)c1O)[C@@]13CCCC(C)(C)C1[C@@H](O)[C@@H]2OC3=O` (some centres undefined), the Potency result was “inactive”.

Turning to `COc1cccc(C)c1C(=O)O[C@@H]1C[C@H](O[C@H]2[C@H](O)C[C@H](O[C@@H]3CCC[C@H]4[C@H]3C=C[C@@H]3CCCC/C=C/[C@H]5C=C(C(=O)O)[C@@H](C)C[C@@]56OC(=O)C(=C6O)OC(=O)[C@@]34C)O[C@@H]2C)O[C@H](C)[C@H]1O`, the activity change, negative = cytotoxicity is 4.28% [at 11.6 µM] (inactive). As for `CC(=O)OC1C(CO)OC(O[C@H]2[C@H](OC(=O)[C@]34CCC(C)(C)C[C@H]3C3=CCC5[C@@]6(C)CC[C@H](O[C@@H]7O[C@H](C(=O)O)[C@@H](O)[C@H](O[C@@H]8OC[C@@H](O)[C@H](O)[C@H]8O)[C@H]7O[C@@H]7O[C@H](CO)[C@H](O)[C@H](O)[C@H]7O)[C@@](C)(C=O)C6CC[C@@]5(C)[C@]3(C)C[C@H]4O)O[C@H](C)[C@H](OC3OC(C)C(OC4OCC(O)C(O)C4O)C(O)C3O)[C@@H]2O)C(O)C1O` (some centres undefined), the activity change, negative = cytotoxicity was -0.286% [at 6.55 µM] (inactive). Take `CC(C)=CCC/C(C)=C/CO[C@@H]1O[C@H](CO[C@@H]2O[C@@H](CO)[C@H](O)[C@H]2O)[C@@H](O)[C@H](O)[C@H]1O`: the Potency result was “inactive”. On to `O=C(c1ccc(Cl)c([N+](=O)[O-])c1)N1CCN(c2ccccc2F)CC1`, for which the Potency entry is “inactive”. For the compound `COc1cc(O)c2c(c1Cl)CC(C)OC2=O` (centres undefined), the Potency entry was “inactive”.

For the compound `CCCCNc1nc(N)c2[nH]c(=O)n(Cc3ccc(OCCN(C)C)nc3)c2n1`, the Potency entry is “inactive”.

As for `CC(O)C(=O)/C=C/C=C/C(=O)OC1C=C2COC(=O)C2(O)C2(C)CCCC(C)(C)C12` (centres undefined), the Potency result is “inactive”.

Take `CC1(C)CC[C@]2(C(=O)O)CC[C@]3(C)C(=CCC4[C@@]5(C)CC[C@H](O[C@@H]6O[C@H](C(=O)O)[C@@H](O)[C@H](O[C@@H]7O[C@H](CO)[C@H](O)[C@H](O)[C@H]7O)[C@H]6O[C@@H]6O[C@H](CO)[C@@H](O)[C@H](O)[C@H]6O)C(C)(C)C5CC[C@]43C)[C@@H]2C1` (some centres undefined): the activity change, negative = cytotoxicity was -0.476% [at 6.55 µM] (inactive). On to `CC(=O)OC(C)(C)/C=C/C(=O)[C@](C)(O)C1[C@H](O)C[C@@]2(C)[C@@H]3CC=C4[C@@H](C[C@H](O[C@@H]5O[C@H](CO)[C@@H](O)[C@H](O)[C@H]5O)C(=O)C4(C)C)[C@]3(C)C(=O)C[C@]12C` (some centres undefined), for which the Potency result is “inactive”.

In the case of `CC1=CC(=O)CC(C)(C)[C@@]1(O)/C=C/C(C)O[C@@H]1O[C@H](CO)[C@@H](O)[C@H](O)[C@H]1O` (some centres undefined), the Potency entry was “inactive”.

For `CC(C)C1NC(=O)C(CC2(O)c3ccccc3N3C(=O)C(Cc4ccccc4)NC32)NC1=O` (centres undefined), the Potency result is “inactive”. As to `OC[C@@]1(O)CO[C@H](OC[C@H]2O[C@@H](OC(CCCCc3ccc(O)cc3)CCc3ccc(O)cc3)[C@H](O[C@H]3OC[C@](O)(CO)[C@H]3O)[C@@H](O)[C@@H]2O)[C@@H]1O` (some centres undefined), the Potency result was “inactive”. Take `COC(=O)c1c(CC=C(C)C)c(OC2OC(CO)C(O)C(O)C2O)c2ccccc2c1OC1OC(CO)C(O)C(O)C1O` (centres undefined): the Potency result was “inactive”. As to `C[C@]1(O)CC[C@@H]2C(C(=O)O)=CO[C@@H](O[C@@H]3O[C@H](COC(=O)/C=C/c4ccc(O)c(O)c4)[C@@H](O)[C@H](O)[C@H]3O)[C@@H]21`, the Potency result is “inactive”.

For the compound `CC(C)(O)C1CC=C(C(=O)OC[C@H]2O[C@@H](Oc3cc(C(=O)O)cc(O)c3O)[C@H](O)[C@@H](O)[C@@H]2O)CC1` (some centres undefined), the Potency result was “inactive”. For `COc1cc2c(cc1O)CC(O)(CO)C(CO)C2c1ccc(OC2OC(CO)C(O)C(O)C2O)c(OC)c1` (centres undefined), the Potency entry was “inactive”.

As for `O=C(O)CC/C=C\C[C@H]1CO[C@@H](c2ccccc2Cl)O[C@H]1c1ccccc1O`, the Potency entry was “inactive”.
